Drawing on PubChem BioAssay, this text covers z-score and composite z-score for nine compounds.

Assay [1] is described as follows: HepG2 liver cancer cell viability effects, profiling panel, resazurin fluorescence, 24 h, PK04 Diversity Set (AID 1172). Conditions: higher = more signal. Background: Alamar Blue is a resazurin reagent that responds to reducing activity.
Assay [2] can be described thus: basal S. cerevisiae growth modulation, no modifier, primary screen, OD600, strain BY4716, 24 h, basal condition (AID 1173). Conditions: OD600, 24 h, higher = more signal, called active from +8 up or from −8 down.
Assay [3] in a line: MM1S myeloma cell viability, profiling panel, resazurin fluorescence, basal, 24 h, PK04 Diversity Set (AID 1174). Conditions: higher = more signal, called active from +8 up or from −8 down.
The target of assay [4] is Dihydroorotate dehydrogenase (quinone), mitochondrial (Plasmodium falciparum (isolate 3D7)) (UniProt Q08210). In words: PfDHODH enzyme inhibitors, primary screen, biochemical, C-terminal His tag, absorbance 600 nm (AID 1175).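 Also: recombinant parasite enzyme with a five histidine tag at its C terminus.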 Conditions: DCIP absorbance 600 nm, higher = more signal, called active from +8 up or from −8 down.
The nature of assay [5]: P. aeruginosa biofilm formation inhibitors, primary screen, strain PAO1, LB-PBS medium, absorbance 600 nm (AID 1176). Conditions: P. aeruginosa PAO1 growth/biofilm, A600, 12 h; higher = more signal.
A short description of assay [6]: S. cerevisiae RM11-1a growth modifiers, primary screen, strain RM11-1a, OD600, basal, 24 h (AID 1177).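 Also: cultures grown under basal conditions with no added stressor.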 Conditions: OD600, 24 h, higher = more signal, called active from +8 up or from −8 down.
A short description of assay [7]: E. coli acrAB mutant growth effects, primary screen, E. coli filamentation inducers, strain DRC39, OD650, 24 h (AID 1178).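 Also: growth measured as culture turbidity by optical density at 650 nm.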 The settings on record: higher = more signal, called active from +8 up or from −8 down.
Assay [8] in a line: E. coli acrAB mutant growth effects, primary screen, E. coli filamentation inducers, strain DRC39, OD650, 48 h (AID 1179).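 Also: screen aims at cell division blockers that make cells filament.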 The settings on record: E. coli DRC39 delta-acrAB growth, higher = more signal, called active from +8 up or from −8 down.
Assay [9] can be described thus: RPMI8226 myeloma cell viability, profiling panel, resazurin fluorescence, basal, 24 h, PK04 Diversity Set (AID 1180).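 Also: RPMI8826 multiple myeloma cell line at 5000 cells per well.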 Conditions: higher = more signal.
For assay [10], the target named is E3 ubiquitin-protein ligase XIAP (Homo sapiens) (UniProt P98170). The experiment in a line: XIAP binders, primary screen, biophysical, small-molecule microarray, fluorescence 635 nm (AID 1181).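 Also: score merges 667 nm emission and signal to noise over triplicate slides.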 Conditions: small-molecule microarray binding, higher = more signal.
Assay [11] relates to XIP peptide (Xip251-270) binding. The experiment in a line: small-molecule binders of XIP peptide, primary screen, biochemical, small-molecule microarray, fluorescence 635/667 nm, 0.1 µg/mL protein (AID 1182). The settings on record: fluorescent protein binding, 635 nm, higher = more signal, called active from +8 up or from −8 down.
Another assay relates to XIP peptide (Xip251-270). In words: small-molecule binders of XIP peptide, primary screen, biochemical, small-molecule microarray, fluorescence 635/667 nm, 0.5 µg/mL protein (AID 1183). The settings on record: small-molecule microarray binding, fluorescence 635 nm; higher = more signal.
Assay [12] can be described thus: Plasmodium falciparum growth inhibition, primary screen, strain 3D7, DAPI fluorescence, 100 nL (AID 1184).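 Also: parasites grown inside human red blood cells in medium with human serum.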 The settings on record: P. falciparum 3D7 growth, 3 d, higher = more signal.
The target in assay [13] is Homeobox protein Hox-A13 (Mus musculus) (UniProt Q62424). In words: inhibitors of HoxA13-DNA binding, primary screen, biochemical, fluorescence polarization, labeled oligonucleotide (AID 1185). Conditions: 15 min, higher = more signal, called active from +8 up or from −8 down. On the technique in general: Polarisation of emitted light reports the rotation of a fluorescent probe.

A short description of assay [14]: inhibitors of hydroxyurea-induced Chk1 phosphorylation, primary screen, imaging, HeLa, phospho-Chk1 antibody, percent positive cells (AID 1186). The settings on record: hydroxyurea-induced phospho-Chk1 immunofluorescence imaging, higher = more signal.
The nature of assay [15]: inhibitors of hydroxyurea-induced Chk1 phosphorylation, primary screen, imaging, HeLa, phospho-Chk1 nuclear intensity (AID 1187). Conditions: hydroxyurea-induced phospho-Chk1 immunofluorescence imaging, higher = more signal.

Calls of active or inactive are those of the source. Unless noted, no rule for the calls is given here.

Chain of Homeobox protein Hox-A13 (Mus musculus) (Q62424 whole entry, looked up): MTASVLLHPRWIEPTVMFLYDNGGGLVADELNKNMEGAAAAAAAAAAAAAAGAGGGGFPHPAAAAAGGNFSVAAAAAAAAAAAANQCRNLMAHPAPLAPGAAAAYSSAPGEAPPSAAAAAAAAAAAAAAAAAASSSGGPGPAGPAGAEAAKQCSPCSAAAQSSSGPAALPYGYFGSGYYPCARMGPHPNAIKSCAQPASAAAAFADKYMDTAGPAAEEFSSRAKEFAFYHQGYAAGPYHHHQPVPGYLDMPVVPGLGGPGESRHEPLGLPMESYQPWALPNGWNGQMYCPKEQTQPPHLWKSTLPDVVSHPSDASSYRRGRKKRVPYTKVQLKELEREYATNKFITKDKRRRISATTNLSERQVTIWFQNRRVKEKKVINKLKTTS
Chain of E3 ubiquitin-protein ligase XIAP (Homo sapiens) (P98170 whole entry, looked up): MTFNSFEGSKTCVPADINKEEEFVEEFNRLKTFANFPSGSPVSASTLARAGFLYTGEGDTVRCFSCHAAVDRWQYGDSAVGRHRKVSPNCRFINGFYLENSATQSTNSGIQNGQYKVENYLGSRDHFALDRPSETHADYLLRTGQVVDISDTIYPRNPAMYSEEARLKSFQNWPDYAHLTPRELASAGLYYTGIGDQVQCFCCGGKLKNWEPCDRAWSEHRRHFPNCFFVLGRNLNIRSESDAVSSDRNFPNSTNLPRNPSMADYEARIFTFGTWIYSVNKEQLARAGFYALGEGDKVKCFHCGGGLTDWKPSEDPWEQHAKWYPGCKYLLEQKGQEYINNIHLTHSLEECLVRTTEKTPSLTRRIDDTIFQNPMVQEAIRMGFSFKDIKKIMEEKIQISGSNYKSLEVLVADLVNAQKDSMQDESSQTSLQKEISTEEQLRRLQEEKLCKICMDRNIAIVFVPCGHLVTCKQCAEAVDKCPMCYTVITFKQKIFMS
Chain of Dihydroorotate dehydrogenase (quinone), mitochondrial (Plasmodium falciparum (isolate 3D7)) (Q08210 whole entry, looked up): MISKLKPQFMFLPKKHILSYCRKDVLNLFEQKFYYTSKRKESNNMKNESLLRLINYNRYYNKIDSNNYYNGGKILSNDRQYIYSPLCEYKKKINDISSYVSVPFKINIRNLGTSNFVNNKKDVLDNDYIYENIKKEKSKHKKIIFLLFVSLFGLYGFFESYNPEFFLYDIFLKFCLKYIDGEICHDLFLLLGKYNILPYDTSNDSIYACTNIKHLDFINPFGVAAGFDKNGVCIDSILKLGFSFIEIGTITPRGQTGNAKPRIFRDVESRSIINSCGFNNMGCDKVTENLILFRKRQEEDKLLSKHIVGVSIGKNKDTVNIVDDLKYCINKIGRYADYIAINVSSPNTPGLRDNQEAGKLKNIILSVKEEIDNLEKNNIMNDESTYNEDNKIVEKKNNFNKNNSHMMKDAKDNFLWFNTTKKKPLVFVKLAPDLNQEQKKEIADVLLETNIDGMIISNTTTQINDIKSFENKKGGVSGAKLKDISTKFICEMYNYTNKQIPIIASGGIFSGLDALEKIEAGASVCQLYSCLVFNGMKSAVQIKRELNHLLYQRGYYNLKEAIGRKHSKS

In the case of `COC(=O)C(CC#Cc1ccc2c(c1)[C@]1(C(=O)N2)[C@H](c2ccccc2OCCO)N2[C@H](c3ccccc3)[C@H](c3ccccc3)OC(=O)[C@H]2[C@@H]1C(=O)Nc1nc2ccccc2s1)C(=O)OC`, the z-score in assay [1] was -0.449; in assay [2] it was 1.4 (inactive); in assay [3] it was 0.699 (inactive); in [5], 3.7 (inactive); in assay [6], 2.33 (inactive); in [7], -0.0715 (inactive). Also, the z-score in [8] is 0.172 (inactive); in assay [9], 1.05; in [12], -2; in assay [13] it was 0.787 (inactive); in assay [14], -0.0918 (inactive); in assay [15], -0.269 (inactive). Also, the composite z-score in assay [4] is -8 (inactive); in assay [10] it was 0.0264; in [11], 1.32 (inactive); in the assay on XIP peptide (Xip251-270) it was 0.727.

`C=CCOc1ccc([C@@H]2CC=C(C(=O)OCC)[C@H](c3cccc(Br)c3)N2S(=O)(=O)c2ccc(C)cc2)cc1`: the z-score in assay [1] was -0.696; in assay [2] it was 0.465 (inactive); in [3], 0.262 (inactive); in assay [5], 0.285 (inactive); in assay [6], -0.897 (inactive); in [7], -0.273 (inactive). Also, the z-score in [8] is 1.05 (inactive); in [9] it was -0.155; in assay [12] it was -1.94; in assay [13], 0.422 (inactive); in assay [14], -0.0778 (inactive); in [15], 0.295 (inactive). Further, the composite z-score in [4] is -1.92 (inactive); in [10], -0.258; in [11], -0.355 (inactive); in the assay on XIP peptide (Xip251-270), -0.498.

In the case of `Cc1ccccc1C(O)C1C=CC2C(=O)N(C)C(=O)C2N1Nc1ccc([N+](=O)[O-])cc1[N+](=O)[O-]` (centres undefined), the z-score is -0.138 in assay [1]; 1.09 (inactive) in [2]; -0.729 (inactive) in assay [3]; 0.186 (inactive) in assay [5]; 0.446 (inactive) in assay [6]; -0.456 (inactive) in assay [7]. The z-score in assay [8] is -0.401 (inactive); in [9], -0.963; in assay [12], 0.368; in [13], -4.08 (inactive); in [14] it was 0.348 (inactive); in assay [15] it was -0.0828 (inactive). For the same compound, the composite z-score in assay [4] is -0.286 (inactive); in [10] it was -0.0172; in assay [11], 3.99 (inactive); with XIP peptide (Xip251-270), 0.476.

Take `CCOC(=O)C1=CC[C@@H](c2cccc(Br)c2)N(S(=O)(=O)c2ccc(C)cc2)[C@H]1c1ccc([N+](=O)[O-])cc1`: the z-score in assay [1] is 0.157; in assay [2], 0.25 (inactive); in assay [3] it was -0.343 (inactive); in [5] it was 0.449 (inactive); in assay [6], -0.403 (inactive); in assay [7], -0.837 (inactive). In addition, the z-score in [8] is -0.0589 (inactive); in [9] it was -1.14; in assay [12] it was -1.92; in assay [13], 4.18 (inactive); in [14], 0.476 (inactive); in assay [15] it was 0.508 (inactive). Besides, the composite z-score is -1.26 (inactive) in assay [4], -0.27 in assay [10], 0.422 (inactive) in assay [11] and 0.707 in the assay on XIP peptide (Xip251-270).

In the case of `COC(=O)[C@]1(Cc2ccccc2CN=[N+]=[N-])N=C(c2ccc(OCCCO)cc2)O[C@@H]1c1ccccc1CN=[N+]=[N-]`, the z-score in assay [1] was -1.27; in assay [2] it was 0.803 (inactive); in assay [3] it was -3.36 (inactive); in [5], 3.93 (inactive); in assay [6], 2.92 (inactive); in assay [7], 2.1 (inactive). In addition, the z-score in [8] was 1.6 (inactive); in [9], -4.23; in assay [12], -2.27; in [13], 0.13 (inactive); in [14] it was -0.716 (inactive); in [15], -0.601 (inactive). Moreover, the composite z-score is 1.36 (inactive) in [4], -0.0025 in [10], 0.319 (inactive) in assay [11] and 0.728 with XIP peptide (Xip251-270).

For `COCC1=C([C@H](O)CCc2ccccc2)[C@H](CO)[C@@H]2C(=O)N(C)C(=O)[C@@H]2C1`, the z-score in [1] is -0.548; in assay [2], -1.66 (inactive); in assay [3], 0.244 (inactive); in assay [5] it was 0.908 (inactive); in assay [6], 0.1 (inactive); in assay [7], 2.16 (inactive). Moreover, the z-score in assay [8] is 1.65 (inactive); in [9], 0.544; in [12] it was -0.119; in assay [13] it was -6.06 (inactive); in [14], -0.32 (inactive); in assay [15] it was -0.523 (inactive). The composite z-score in assay [4] was -0.0291 (inactive); in [10] it was -0.353; in assay [11], -0.328 (inactive); in the assay with XIP peptide (Xip251-270), 0.104.

As to `COc1ccc(C#Cc2ccc3c(c2)[C@]2(C(=O)N3)[C@H](C(N)=O)[C@H]3C(=O)O[C@H](c4ccccc4)[C@H](c4ccccc4)N3[C@@H]2c2ccc(O)cc2)cc1`, the z-score in assay [1] was -0.295; in assay [2] it was -0.299 (inactive); in [3], -4.88 (inactive); in assay [5] it was 1.41 (inactive); in assay [6], 1.68 (inactive); in assay [7], 0.666 (inactive). Moreover, the z-score was 0.714 (inactive) in assay [8]; -6.43 in assay [9]; 0.0021 in [12]; -0.559 (inactive) in assay [13]; -0.607 (inactive) in assay [14]; -0.861 (inactive) in assay [15]. The composite z-score is 0.817 (inactive) in assay [4], 0.0031 in assay [10], 1.13 (inactive) in [11] and 0.712 in the assay with XIP peptide (Xip251-270).

With `C[C@@]1([C@@H](NC(=O)c2cccs2)c2ccc(-c3ccccc3)cc2)C[C@H]1C1CCCCC1`, the z-score in assay [1] was 0.133; in assay [2] it was 0.774 (inactive); in assay [3], -0.0911 (inactive); in [5], 2.3 (inactive); in assay [6], 0.548 (inactive); in assay [7], 0.0767 (inactive). For the same compound, the z-score in assay [8] is -0.483 (inactive); in [9], 0.689; in assay [12], -0.972; in [13], -0.431 (inactive); in [14], 0.193 (inactive); in assay [15] it was -0.421 (inactive). Besides, the composite z-score in assay [4] was -3.3 (inactive); in [10], 0.246; in assay [11] it was -0.592 (inactive); in the assay with XIP peptide (Xip251-270), -0.0139.

Regarding `C=CCOC(=O)[C@@H]1[C@H]2C(=O)O[C@H](c3ccccc3)[C@H](c3ccccc3)N2[C@H](c2ccc(OCCOC(=O)[C@@H]3C[C@@H]4C(=O)N5CCC[C@H]5C(=O)N4[C@@H]3c3cccc(OCCO)c3)cc2)[C@@]12C(=O)Nc1ccc(I)cc12`, the z-score was 0.586 in assay [1]; 1.53 (inactive) in assay [2]; 0.356 (inactive) in [3]; 1.69 (inactive) in [5]; 2.07 (inactive) in assay [6]; 0.132 (inactive) in assay [7]. For the same compound, the z-score was -0.63 (inactive) in [8]; 0.281 in assay [9]; -1.72 in assay [12]; 1.17 (inactive) in [13]; 0.021 (inactive) in assay [14]; 0.318 (inactive) in assay [15]. Besides, the composite z-score in assay [4] was -0.652 (inactive); in [10], -0.224; in assay [11], 0.284 (inactive); with XIP peptide (Xip251-270), 0.632.
